# In PubChem BioAssay (NCATS):
# A number with no mark means an inactive call. Records with an inconclusive call do not appear. A call without a number means that no potency is given here. Active and inactive are the calls of the source. Unless noted, the call rests on the fitted dose curve.
# Legend:
# [1] = molecular target: Cytochrome P450 1A2 (Homo sapiens) (UniProt P05177); assay: p450-cyp1a2 (AID 410); further: potency means the concentration at half of the fitted maximal effect
# Outline: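 O-Demethylation of luciferin 6' methyl ether by human CYP1A2 is monitored as luciferase luminescence. Substrate sits at Km (100uM); enzyme is 20nM. Values are scaled to 57 uM furafylline as maximal inhibition.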
# [2] = molecular target: Glucocorticoid receptor (Homo sapiens) (UniProt P04150); assay: GR-EFC Redistribution (AID 451); settings: CHO-K1 GR-EFC translocation, beta-gal luminescence, 2 h; further: potency means the concentration at half of the fitted maximal effect
# Sequence of Glucocorticoid receptor (Homo sapiens) (P04150 whole entry, looked up, the tested form may be a part): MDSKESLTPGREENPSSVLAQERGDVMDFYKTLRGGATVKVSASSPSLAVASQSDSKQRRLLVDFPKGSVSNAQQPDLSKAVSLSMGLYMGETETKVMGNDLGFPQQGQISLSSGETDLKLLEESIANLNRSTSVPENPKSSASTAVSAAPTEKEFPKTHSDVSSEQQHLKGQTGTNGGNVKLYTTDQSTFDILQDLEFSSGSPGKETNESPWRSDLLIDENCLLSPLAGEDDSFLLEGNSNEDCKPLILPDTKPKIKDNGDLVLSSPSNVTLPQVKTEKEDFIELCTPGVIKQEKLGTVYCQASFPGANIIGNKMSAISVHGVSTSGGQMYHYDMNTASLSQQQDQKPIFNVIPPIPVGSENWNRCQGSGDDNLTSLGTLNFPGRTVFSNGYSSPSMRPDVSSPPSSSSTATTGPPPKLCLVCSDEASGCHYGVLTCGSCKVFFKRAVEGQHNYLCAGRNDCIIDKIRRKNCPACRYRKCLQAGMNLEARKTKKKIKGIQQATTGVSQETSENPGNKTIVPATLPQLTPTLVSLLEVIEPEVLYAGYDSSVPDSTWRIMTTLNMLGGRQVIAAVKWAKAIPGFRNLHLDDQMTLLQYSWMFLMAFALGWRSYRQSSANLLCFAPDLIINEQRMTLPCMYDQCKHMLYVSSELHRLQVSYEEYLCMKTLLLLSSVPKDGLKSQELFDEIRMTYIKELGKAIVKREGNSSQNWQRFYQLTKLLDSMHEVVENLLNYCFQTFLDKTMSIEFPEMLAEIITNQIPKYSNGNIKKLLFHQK
# Outline: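 CHO-K1 cells stably expressing nuclear-localized β-gal enzyme acceptor and GR fused C-terminally to the enzyme donor fragment; ligand-driven nuclear translocation restores β-gal by complementation. Compounds titrated up to 46 uM final, 2 h at 37 °C; luminescence read.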
# [3] = molecular target: Mitogen-activated protein kinase 10 (Mus musculus) (UniProt Q61831); assay: JNK3 AlphaScreen Assay (AID 530; active means well fitted curve in either direction with a large enough effect, not every such curve was filed as active;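 further: kinase came from lysate of stimulated human HepG2 cells; signal reports phosphorylation of biotinylated GST-cJun 1-79 at Ser73 with 10 µM ATP; series mostly up to about 57 µM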)
# Outline: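 Phosphorylation of biotinylated GST-cJun(1-79) at Ser73 is measured by AlphaScreen proximity luminescence. Enzyme is JNK3 in HepG2 lysates activated with interleukin-1beta and tumor necrosis factor alpha; ATP is 10 uM final.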
# [4] = molecular target: 3',5'-cyclic-AMP phosphodiesterase 4B (Homo sapiens) (UniProt Q07343); assay: qHTS Assay for Inhibitors of PDE-IV (AID 607; active means well fitted activation curve with a large enough effect in the main read-out, with a control signal flat, not every such curve was filed as active)
# Sequence of 3',5'-cyclic-AMP phosphodiesterase 4B (Homo sapiens) (Q07343 whole entry, looked up): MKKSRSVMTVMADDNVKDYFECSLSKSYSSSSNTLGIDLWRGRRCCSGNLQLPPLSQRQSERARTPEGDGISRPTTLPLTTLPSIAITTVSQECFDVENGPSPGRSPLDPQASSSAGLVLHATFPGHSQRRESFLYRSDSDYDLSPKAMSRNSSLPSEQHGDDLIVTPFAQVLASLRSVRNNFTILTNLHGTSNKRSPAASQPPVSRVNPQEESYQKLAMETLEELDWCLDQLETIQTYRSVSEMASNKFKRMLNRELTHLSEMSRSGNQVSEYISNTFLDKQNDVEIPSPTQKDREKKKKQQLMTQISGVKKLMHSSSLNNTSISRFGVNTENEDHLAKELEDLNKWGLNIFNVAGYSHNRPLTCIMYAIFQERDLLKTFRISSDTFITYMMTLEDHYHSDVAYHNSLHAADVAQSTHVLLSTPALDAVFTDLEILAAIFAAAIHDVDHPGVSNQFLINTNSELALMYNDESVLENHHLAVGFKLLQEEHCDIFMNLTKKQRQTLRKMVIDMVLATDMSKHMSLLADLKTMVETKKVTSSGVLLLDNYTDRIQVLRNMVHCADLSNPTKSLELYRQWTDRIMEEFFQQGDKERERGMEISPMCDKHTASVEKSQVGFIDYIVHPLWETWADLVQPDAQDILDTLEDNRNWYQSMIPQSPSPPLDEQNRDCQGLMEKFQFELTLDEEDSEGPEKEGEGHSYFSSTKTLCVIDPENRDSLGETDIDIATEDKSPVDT
# Outline: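 Live HEK293 cells with a modified cyclic nucleotide-gated (CNG) channel report intracellular cAMP via membrane-potential dye fluorescence (ex 535/em 590 nm). Endogenous PDE-IV was targeted. Compounds were tested at up to 22.9 uM final; RO 20-1724 100 uM served as control.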
# [5] = molecular target: Cytochrome P450 2C19 (Homo sapiens) (UniProt P33261); assay: qHTS Assay for Inhibitors and Substrates of Cytochrome P450 2C19 (AID 899; active means well fitted curve in the direction sought with a large enough effect; an effect the other way counts as inactive or inconclusive; further: nearly all actives have a fitted effect of over 60% in size; further: potency means the concentration at half of the fitted maximal effect)
# Sequence of Cytochrome P450 2C19 (Homo sapiens) (P33261 whole entry, looked up): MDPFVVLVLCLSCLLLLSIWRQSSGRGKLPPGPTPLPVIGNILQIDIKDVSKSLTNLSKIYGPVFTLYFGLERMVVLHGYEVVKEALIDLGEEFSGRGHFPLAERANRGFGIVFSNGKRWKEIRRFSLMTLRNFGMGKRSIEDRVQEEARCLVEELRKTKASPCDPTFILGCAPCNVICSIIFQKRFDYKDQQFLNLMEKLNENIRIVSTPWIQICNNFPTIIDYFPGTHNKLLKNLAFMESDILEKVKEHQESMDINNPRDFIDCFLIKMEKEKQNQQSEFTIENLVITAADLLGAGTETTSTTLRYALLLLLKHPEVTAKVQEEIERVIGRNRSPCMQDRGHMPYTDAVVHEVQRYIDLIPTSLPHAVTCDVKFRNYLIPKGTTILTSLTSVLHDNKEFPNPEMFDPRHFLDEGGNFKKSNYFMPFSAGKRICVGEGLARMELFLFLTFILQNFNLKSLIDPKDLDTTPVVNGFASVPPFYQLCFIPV
# Outline: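 In 50mM KPO4, the reaction held 5nM enzyme and KM-level (10uM) Luciferin-H EGE; it ran 60 min at 37C after NADPH regeneration and a 10 min compound preincubation. Luminescence values were scaled to 57uM ketoconazole as complete inhibition.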
# [6] = molecular target: Cytochrome P450 2D6 (Homo sapiens) (UniProt P10635); assay: qHTS Assay for Inhibitors and Substrates of Cytochrome P450 2D6 (AID 891; active means well fitted curve in the direction sought with a large enough effect; an effect the other way counts as inactive or inconclusive; further: nearly all actives have a fitted effect of over 60% in size; further: potency means the concentration at half of the fitted maximal effect)
# Sequence of Cytochrome P450 2D6 (Homo sapiens) (P10635 whole entry, looked up): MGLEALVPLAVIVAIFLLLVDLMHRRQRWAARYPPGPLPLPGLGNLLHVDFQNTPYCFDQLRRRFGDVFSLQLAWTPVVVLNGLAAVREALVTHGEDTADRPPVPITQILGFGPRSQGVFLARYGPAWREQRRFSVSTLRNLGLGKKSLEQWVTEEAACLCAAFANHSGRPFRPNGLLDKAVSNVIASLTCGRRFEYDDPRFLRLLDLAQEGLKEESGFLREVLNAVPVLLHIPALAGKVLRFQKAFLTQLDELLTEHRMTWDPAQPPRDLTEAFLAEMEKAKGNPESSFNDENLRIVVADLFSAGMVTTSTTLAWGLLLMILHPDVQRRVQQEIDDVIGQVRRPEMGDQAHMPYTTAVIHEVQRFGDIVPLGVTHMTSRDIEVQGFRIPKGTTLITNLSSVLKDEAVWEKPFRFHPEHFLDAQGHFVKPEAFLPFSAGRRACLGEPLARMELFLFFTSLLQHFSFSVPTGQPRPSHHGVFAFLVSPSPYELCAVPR
# Outline: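 Luminescent read-out of luciferin formed by 5 nM human CYP2D6 demethylating 30 uM Luciferin-ME EGE (Km level) over 60 min at room temperature after NADPH regeneration addition. Data normalized to full inhibition by 1.43 uM quinidine.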
# [7] = molecular target: Cytochrome P450 2C9 (Homo sapiens) (UniProt P11712); assay: qHTS Assay for Inhibitors and Substrates of Cytochrome P450 2C9 (AID 883; active means well fitted curve in the direction sought with a large enough effect; an effect the other way counts as inactive or inconclusive; further: nearly all actives have a fitted effect of over 60% in size; further: potency means the concentration at half of the fitted maximal effect)
# Sequence of Cytochrome P450 2C9 (Homo sapiens) (P11712 whole entry, looked up): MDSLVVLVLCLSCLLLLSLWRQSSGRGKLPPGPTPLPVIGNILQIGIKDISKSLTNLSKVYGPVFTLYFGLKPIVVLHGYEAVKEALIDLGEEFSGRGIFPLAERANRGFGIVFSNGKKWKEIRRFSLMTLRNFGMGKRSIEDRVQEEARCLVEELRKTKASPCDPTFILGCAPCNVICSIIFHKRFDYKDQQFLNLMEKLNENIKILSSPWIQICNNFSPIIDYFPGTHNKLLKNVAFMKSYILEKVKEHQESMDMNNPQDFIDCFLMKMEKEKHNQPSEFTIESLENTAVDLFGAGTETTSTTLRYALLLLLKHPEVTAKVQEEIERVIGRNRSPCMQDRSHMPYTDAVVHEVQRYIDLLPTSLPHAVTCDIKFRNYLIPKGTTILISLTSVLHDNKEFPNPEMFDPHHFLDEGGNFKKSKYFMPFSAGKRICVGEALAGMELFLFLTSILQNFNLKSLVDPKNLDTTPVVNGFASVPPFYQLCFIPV
# Outline: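 CYP2C9 deoxyluciferin hydroxylation, 37C, 60 min with NADPH regeneration; 10nM enzyme, 100uM Luciferin-H (KM). Glo detection reagent stopped reaction; luminescence normalized to sulphaphenazole (57uM) full inhibition.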
# [8] = molecular target: Cytochrome P450 3A4 (Homo sapiens) (UniProt P08684); assay: qHTS Assay for Inhibitors and Substrates of Cytochrome P450 3A4 (AID 884; active means well fitted curve in the direction sought with a large enough effect; an effect the other way counts as inactive or inconclusive; further: potency means the concentration at half of the fitted maximal effect; nearly all actives have a fitted effect of over 50% in size)
# Sequence of Cytochrome P450 3A4 (Homo sapiens) (P08684 whole entry, looked up): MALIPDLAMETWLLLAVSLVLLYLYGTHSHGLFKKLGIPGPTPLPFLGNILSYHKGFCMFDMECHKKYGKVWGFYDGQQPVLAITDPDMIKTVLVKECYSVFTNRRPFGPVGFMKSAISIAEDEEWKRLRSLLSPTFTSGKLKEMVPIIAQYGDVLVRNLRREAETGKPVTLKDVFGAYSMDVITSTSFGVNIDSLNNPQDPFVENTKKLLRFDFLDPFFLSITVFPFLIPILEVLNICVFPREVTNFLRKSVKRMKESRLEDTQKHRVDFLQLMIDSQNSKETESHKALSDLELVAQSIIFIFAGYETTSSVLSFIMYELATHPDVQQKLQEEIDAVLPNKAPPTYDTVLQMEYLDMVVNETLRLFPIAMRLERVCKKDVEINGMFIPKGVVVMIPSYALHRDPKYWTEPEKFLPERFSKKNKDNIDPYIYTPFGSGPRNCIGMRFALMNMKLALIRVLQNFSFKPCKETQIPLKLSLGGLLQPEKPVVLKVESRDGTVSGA
# Outline: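 Luminescent readout of luciferin produced by CYP3A4 (20 nM) dealkylation of Luciferin-PPXE, 25 uM (its KM). NADPH-driven reaction ran 60 min at RT after 10 min compound preincubation; data scaled to 57 uM ketoconazole as 100% inhibition.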
# [9] = molecular target: Cytochrome P450 3A4 (Homo sapiens) (UniProt P08684); assay: qHTS Assay for Activators of Cytochrome P450 3A4 (AID 885; active means well fitted curve in the direction sought with a large enough effect; an effect the other way counts as inactive or inconclusive; further: nearly all actives have a fitted effect of over 65% in size)
# Outline: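 Using 20nM recombinant human CYP3A4 in potassium phosphate (200mM), substrate Luciferin-PPXE at 25uM, luminescent luciferin detection followed a 60-min RT NADPH reaction; data scaled to 57 uM ketoconazole.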
# [10] = molecular target: Tyrosyl-DNA phosphodiesterase 1 (Homo sapiens) (UniProt Q9NUW8); assay: Confirmation Assay for Inhibitors of Tyrosyl-DNA Phosphodiesterase (TDP1) (AID 489007; active means well fitted curve in the direction sought with a large enough effect; an effect the other way counts as inactive or inconclusive; further: potency means the concentration at half of the fitted maximal effect; nearly all actives have a fitted effect of over 40% in size); settings: recombinant human TDP1 enzymatic activity, dose-response
# Sequence of Tyrosyl-DNA phosphodiesterase 1 (Homo sapiens) (Q9NUW8 whole entry, looked up): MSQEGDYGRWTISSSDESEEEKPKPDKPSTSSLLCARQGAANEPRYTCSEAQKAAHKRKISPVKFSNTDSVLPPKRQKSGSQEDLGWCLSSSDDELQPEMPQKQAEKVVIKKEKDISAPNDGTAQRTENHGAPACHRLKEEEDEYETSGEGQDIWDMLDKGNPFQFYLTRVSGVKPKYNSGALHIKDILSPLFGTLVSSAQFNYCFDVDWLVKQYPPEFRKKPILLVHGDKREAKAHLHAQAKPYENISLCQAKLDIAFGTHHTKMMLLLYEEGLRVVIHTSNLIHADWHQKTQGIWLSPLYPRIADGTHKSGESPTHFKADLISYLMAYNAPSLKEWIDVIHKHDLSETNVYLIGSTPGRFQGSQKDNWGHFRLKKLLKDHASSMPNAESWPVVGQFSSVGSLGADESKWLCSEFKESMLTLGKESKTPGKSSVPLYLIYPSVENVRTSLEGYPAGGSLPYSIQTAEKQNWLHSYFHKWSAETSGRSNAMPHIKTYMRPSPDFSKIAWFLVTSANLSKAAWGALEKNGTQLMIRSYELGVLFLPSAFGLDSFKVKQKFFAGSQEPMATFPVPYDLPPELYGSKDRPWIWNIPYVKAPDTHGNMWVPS
# Outline: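 Compounds are preincubated 15 min at room temperature with 1 nM recombinant human Tdp1. The reaction starts on adding 15 nM FITC-phosphotyrosine DNA substrate, runs 5 min, and is detected by AlphaScreen beads after 10 min.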
# Sequence of Cytochrome P450 1A2 (Homo sapiens) (P05177 whole entry, looked up): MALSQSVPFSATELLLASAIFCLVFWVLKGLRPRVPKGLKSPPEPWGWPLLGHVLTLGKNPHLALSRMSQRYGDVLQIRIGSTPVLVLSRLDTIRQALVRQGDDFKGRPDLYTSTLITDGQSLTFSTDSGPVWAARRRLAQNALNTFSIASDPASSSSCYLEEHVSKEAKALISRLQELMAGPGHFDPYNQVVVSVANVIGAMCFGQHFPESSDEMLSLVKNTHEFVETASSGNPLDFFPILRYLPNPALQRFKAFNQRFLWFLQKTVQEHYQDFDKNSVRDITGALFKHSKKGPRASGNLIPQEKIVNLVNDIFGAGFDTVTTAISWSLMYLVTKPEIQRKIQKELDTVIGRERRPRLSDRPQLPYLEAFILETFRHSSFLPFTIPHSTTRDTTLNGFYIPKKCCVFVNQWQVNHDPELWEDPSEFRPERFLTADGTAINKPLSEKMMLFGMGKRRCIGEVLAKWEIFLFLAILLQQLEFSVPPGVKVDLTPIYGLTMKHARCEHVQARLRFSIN
smiles,measurement,setting,value
NCCC[C@@H](CC(=O)N[C@@H]1CCNC[C@H]1C(=O)N[C@H](CC(=O)N[C@@H](CCC(=O)O)CC(=O)O)Cc1c[nH]c2ccccc12)NC(=O)C[C@H](CO)NC(=O)[C@@H]1CNCC[C@H]1N,Potency,[1],inactive
same,Potency,[2],> 46 µM
same,Potency,[3],inactive
same,Potency,[4],inactive
same,Potency,[5],inactive
CC(C)C[C@@H](CC(=O)N[C@@H](CCC(=O)O)CC(=O)O)NC(=O)[C@@H]1CCCC[C@H]1NC(=O)C[C@@H](NC(=O)C[C@H](CO)NC(=O)[C@@H]1CCCC[C@H]1N)C(C)C,Potency,[1],inactive
same,Potency,[2],> 46 µM
same,Potency,[3],inactive
same,Potency,[4],inactive
same,Potency,[5],inactive
COc1cc(/C=C\C(=O)CC(=O)/C=C\c2ccc(O)c(OC)c2)ccc1O,Potency,[1],15.8 µM (active)
same,Potency,[2],> 46 µM
same,Potency,[3],inactive
same,Potency,[6],15.8 µM (active)
same,Potency,[5],2.51 µM (active)
CC(C)C[C@@H](CC(=O)N[C@@H](CCC(=O)O)CC(=O)O)NC(=O)[C@@H]1CCCC[C@H]1NC(=O)C[C@H](CCCN)NC(=O)C[C@H](Cc1ccccc1)NC(=O)[C@@H]1CCCC[C@H]1N,Potency,[1],inactive
same,Potency,[2],> 46 µM
same,Potency,[3],inactive
same,Potency,[4],inactive
same,Potency,[7],inactive
same,Potency,[5],inactive
CC(C)C[C@@H](CC(=O)N[C@@H](CCC(=O)O)CC(=O)O)NC(=O)[C@@H]1CNCC[C@H]1NC(=O)C[C@@H](NC(=O)C[C@H](Cc1c[nH]c2ccccc12)NC(=O)[C@@H]1CNCC[C@H]1N)C(C)C,Potency,[1],inactive
same,Potency,[2],> 46 µM
same,Potency,[4],inactive
same,Potency,[7],inactive
same,Potency,[5],inactive
CC(C)[C@@H](CC(=O)N[C@@H]1CCCC[C@H]1C(=O)N[C@H](CC(=O)N[C@@H](CCC(=O)O)CC(=O)O)Cc1c[nH]c2ccccc12)NC(=O)C[C@H](CO)NC(=O)[C@@H]1CNCC[C@H]1N,Potency,[1],inactive
same,Potency,[2],> 46 µM
same,Potency,[4],inactive
same,Potency,[6],inactive
same,Potency,[5],inactive
CC(C)C[C@@H](CC(=O)N[C@H](CC(=O)N[C@@H]1CCCC[C@H]1C(=O)N[C@H](CC(=O)N[C@@H](CCC(=O)O)CC(=O)O)CC(C)C)C(C)C)NC(=O)[C@@H]1CCCC[C@H]1N,Potency,[1],inactive
same,Potency,[2],> 46 µM
same,Potency,[3],inactive
same,Potency,[4],inactive
same,Potency,[6],inactive
same,Potency,[5],inactive
CC(C)[C@@H](CC(=O)N[C@@H]1CCNC[C@H]1C(=O)N[C@H](CC(=O)N[C@@H](CCC(=O)O)CC(=O)O)Cc1c[nH]c2ccccc12)NC(=O)C[C@H](CO)NC(=O)[C@@H]1CNCC[C@H]1N,Potency,[1],inactive
same,Potency,[2],> 46 µM
same,Potency,[4],inactive
same,Potency,[6],inactive
same,Potency,[5],inactive
CC(C)[C@@H](CC(=O)N[C@@H]1CCCC[C@H]1C(=O)N[C@H](CC(=O)N[C@@H](CCC(=O)O)CC(=O)O)Cc1ccccc1)NC(=O)C[C@H](CO)NC(=O)[C@@H]1CCCC[C@H]1N,Potency,[1],inactive
same,Potency,[2],> 46 µM
same,Potency,[3],inactive
same,Potency,[4],inactive
same,Potency,[6],inactive
NCCC[C@@H](CC(=O)N[C@@H]1CCCC[C@H]1C(=O)N[C@H](CC(=O)N[C@@H](CCC(=O)O)CC(=O)O)Cc1c[nH]c2ccccc12)NC(=O)C[C@H](Cc1c[nH]c2ccccc12)NC(=O)[C@@H]1CCCC[C@H]1N,Potency,[1],inactive
same,Potency,[2],> 46 µM
same,Potency,[4],inactive
same,Potency,[7],inactive
same,Potency,[6],inactive
same,Potency,[5],inactive
CCC/C=C(\CCC)C(NC(=O)Oc1ccc(F)cc1)c1ccc(C(=O)OC)cc1 (stereo not given),Potency,[1],inactive
same,Potency,[3],inactive
COC(=O)[C@@]1(Cc2ccc(F)cc2)[C@H]2c3cc(C(=O)N(C)C)n(Cc4cc(F)c(F)c(F)c4)c3C[C@H]2CN1C(=O)c1ccccc1,Potency,[1],inactive
same,Potency,[3],inactive
same,Potency,[4],inactive
CCCC[C@@H]1C[C@H]1C(NC(=O)c1ccc(-c2ccccc2)cc1)c1ccc(-c2ccccc2)cc1 (stereo not given in full),Potency,[1],inactive
same,Potency,[3],inactive
same,Potency,[4],inactive
COC(=O)[C@@]1(Cc2ccc(F)cc2)[C@H]2c3cc(C(=O)N(C)C)n(Cc4ccc(Cl)c(C(F)(F)F)c4)c3C[C@H]2CN1C(=O)c1ccccc1,Potency,[1],15.8 µM (active)
same,Potency,[3],inactive
same,Potency,[4],inactive
same,Potency,[7],3.98 µM (active)
same,Potency,[8],2 µM (active)
same,Potency,[9],inactive
COC(=O)[C@@]1(Cc2ccc(OC)cc2)[C@H]2c3cc(C(=O)N(C)C)n(CCN4CNCC4=O)c3C[C@H]2CN1C(=O)c1ccccc1,Potency,[1],20 µM (active)
same,Potency,[3],inactive
same,Potency,[4],inactive
CC1(C)S[C@@H]2[C@@H](NC(=O)[C@@H](N)c3ccccc3)C(=O)N2[C@H]1C(=O)O,Potency,[1],inactive
same,Potency,[3],inactive
same,Potency,[4],inactive
CCCCC#Cc1ccccc1CC(=O)Nc1ccccc1,Potency,[1],2.51 µM (active)
same,Potency,[3],inactive
same,Potency,[7],2.51 µM (active)
same,Potency,[9],inactive
same,Potency,[5],0.794 µM (active)
same,Potency,[10],31.6 µM (active)
COC(=O)[C@@]1(Cc2ccc(OC)cc2)[C@H]2c3cc(C(=O)N4CCCC4)n(Cc4c(CO)[nH]cc(C)c4=O)c3C[C@H]2CN1C(=O)c1ccccc1,Potency,[1],25.1 µM (active)
same,Potency,[3],inactive
same,Potency,[4],inactive
C[C@@]1(C(NC(=O)c2ccc(-c3ccccc3)cc2)c2ccc(Cl)cc2)C[C@H]1C1CCCCC1 (stereo not given in full),Potency,[1],inactive
same,Potency,[3],inactive
same,Potency,[4],inactive
